This passage reports binding signal and Kd results from publication PMC5913336, “True equilibrium measurement of transcription factor-DNA binding affinities using automated polarization microscopy”.

For this assay, the target named is Kr (Drosophila melanogaster, UniProt P07247 220-332). As to the kind of experiment: FP; 20 mM Tris-acetate pH 7.0, 50 "nM" NaCl as printed (probably mM), 0.01% Tween 20, 0.1 mM DTT; conventional titration. To be noted: tags: N-GST (pGEX-6P-1, kept); dsDNA, one strand shown.
Chain of Kr (P07247 220-332): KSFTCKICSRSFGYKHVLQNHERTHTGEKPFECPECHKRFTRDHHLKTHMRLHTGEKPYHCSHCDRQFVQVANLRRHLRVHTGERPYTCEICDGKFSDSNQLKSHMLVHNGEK
As to TTGAGGTATTA, the binding signal is 13.8 Kd / Kd of best base at the position.
Turning to TTGATGGATTA, the binding signal was 4.9 Kd / Kd of best base at the position.
Take TTGAGGGATCA: the binding signal is 4.06 Kd / Kd of best base at the position.
In the case of TTGAGCGATTA, the binding signal is 27.9 Kd / Kd of best base at the position.
With TTGAGGGAATA, the binding signal was 4.25 Kd / Kd of best base at the position.
Same read-out and setting: the figure for TTCAGGGATTA is 4.61 Kd / Kd of best base at the position; for TAGAGGGATTA it is 1.67 Kd / Kd of best base at the position; for TTGAGTGATTA it is 37.9 Kd / Kd of best base at the position.
Same read-out and setting: the figure for TTGAGGGATTC is 2.58 Kd / Kd of best base at the position.
Still for that read-out and setting: for TTGAGGGAGTA the value was 2.01 Kd / Kd of best base at the position.
As to TTGAGGGACTA, the binding signal was 3.27 Kd / Kd of best base at the position.
Still for that read-out and setting: the figure for TTAAGGGATTA is 1.14 Kd / Kd of best base at the position; for TTGAGGGATTG it is 1.33 Kd / Kd of best base at the position.
Still for that read-out and setting: for TTGAGGAATTA the value was 2.59 Kd / Kd of best base at the position; for TTGAGGGATAA, 1.82 Kd / Kd of best base at the position.
Turning to TTGAAGGATTA, the binding signal was 1.22 Kd / Kd of best base at the position.
Consider TTGAGGCATTA, for which the binding signal is 267 Kd / Kd of best base at the position.
Same read-out and setting: the figure for TTGACGGATTA is 2.29 Kd / Kd of best base at the position.
Same read-out and setting: the figure for TTGAGGGCTTA is 2.19 Kd / Kd of best base at the position.
With GTGAGGGATTA, the binding signal was 1.3 Kd / Kd of best base at the position.
The same measure, in the same setting: for TTGAGAGATTA the value was 15.7 Kd / Kd of best base at the position; for ATGAGGGATTA, 1.06 Kd / Kd of best base at the position; for TCGAGGGATTA, 1.5 Kd / Kd of best base at the position.
The sequence TTGAGGGATTA came in with a Kd of roughly 0.2 nM.
For TTGAGGGATGA, the binding signal was 1.78 Kd / Kd of best base at the position.
On the same count and under the same terms, for TTTAGGGATTA the value was 4.08 Kd / Kd of best base at the position.
For TTGTGGGATTA, the binding signal is 3.61 Kd / Kd of best base at the position.
In the case of TTGAGGGATTT, the binding signal is 1.61 Kd / Kd of best base at the position.
Same read-out and setting: for TTGAGGGTTTA the value was 9.26 Kd / Kd of best base at the position; for TGGAGGGATTA, 1.3 Kd / Kd of best base at the position; for TTGCGGGATTA, 12.2 Kd / Kd of best base at the position.
On the same count and under the same terms, for TTGAGGGGTTA the value was 1.22 Kd / Kd of best base at the position; for CTGAGGGATTA, 1.7 Kd / Kd of best base at the position; for TTGGGGGATTA, 16.7 Kd / Kd of best base at the position.

As a reminder, the Kd is a measure of binding affinity in units of concentration. Low readings indicate a tighter complex, high ones a looser complex.
